CD11b adhes inh = inhibitors of human CD11b/CD18 binding to fibrinogen | 0.54% of 93,000 active | AID 1497 | inhibition, % at 10 µM | K562 CD11b/CD18 adhesion to fibrinogen, ATPlite luminescence; Mn2+ added to activate the integrin;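 active = primary inhibition of 50% or more at 10 µM, then 40% or more on retest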
Pyk2 oligo antag = Pyk2 (human) oligomerization antagonism; AID 1347419; 0.83% of 99,000 active; Q14289; z-score (the deposit names both 25 µM and 10 µM); Q293 cells, Pyk2 FERM NanoBiT luminescence; hits give low values;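 active = Z-score of -3 or lower, scaled per plate to the spread of control and sample wells; inactive = z-score above -3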;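 note: negative z-score means lost luminescence so less FERM oligomerization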
Target sequence (Q14289 whole entry, looked up): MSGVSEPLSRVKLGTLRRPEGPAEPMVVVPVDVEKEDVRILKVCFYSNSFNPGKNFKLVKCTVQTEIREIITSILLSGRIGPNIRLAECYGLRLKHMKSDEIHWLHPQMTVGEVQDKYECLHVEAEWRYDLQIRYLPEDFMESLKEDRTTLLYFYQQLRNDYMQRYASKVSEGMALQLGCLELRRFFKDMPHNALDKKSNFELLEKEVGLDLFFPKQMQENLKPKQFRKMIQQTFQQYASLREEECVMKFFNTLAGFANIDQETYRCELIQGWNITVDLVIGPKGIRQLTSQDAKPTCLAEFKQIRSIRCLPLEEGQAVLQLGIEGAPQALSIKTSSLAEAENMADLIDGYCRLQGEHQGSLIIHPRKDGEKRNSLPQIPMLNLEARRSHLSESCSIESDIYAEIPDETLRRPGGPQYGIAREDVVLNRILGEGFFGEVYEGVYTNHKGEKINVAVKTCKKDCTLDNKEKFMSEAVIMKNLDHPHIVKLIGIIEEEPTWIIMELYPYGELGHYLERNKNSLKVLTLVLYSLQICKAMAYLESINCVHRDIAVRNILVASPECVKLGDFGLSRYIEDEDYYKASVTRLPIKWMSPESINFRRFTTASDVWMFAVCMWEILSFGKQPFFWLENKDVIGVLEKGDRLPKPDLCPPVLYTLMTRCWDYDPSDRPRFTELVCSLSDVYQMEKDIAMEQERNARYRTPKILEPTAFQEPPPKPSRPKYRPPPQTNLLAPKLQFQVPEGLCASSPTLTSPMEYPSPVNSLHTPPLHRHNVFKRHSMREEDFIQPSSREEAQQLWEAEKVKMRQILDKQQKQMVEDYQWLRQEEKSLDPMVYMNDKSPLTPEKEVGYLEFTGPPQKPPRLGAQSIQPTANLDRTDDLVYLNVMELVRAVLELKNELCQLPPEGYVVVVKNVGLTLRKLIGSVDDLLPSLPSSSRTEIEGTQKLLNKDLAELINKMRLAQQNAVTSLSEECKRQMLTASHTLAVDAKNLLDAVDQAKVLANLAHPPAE
CD11b adhes enh = increases human CD11b/CD18 adhesion to fibrinogen; activation, % at 10 µM; P05107+P11215; AID 1499; 0.07% of 93,000 active; K562 CD11b/CD18 adhesion to fibrinogen, ATPlite luminescence;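 active = 10 µM primary screen giving 50% or more activity, confirmed by 40% or more on retest at that dose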
FAK blocker = FAK (human) kinase inhibition; AID 727; biochemical FAK kinase activity assay; 0.84% of 97,000 active; inhibition, %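 (tested at 7 µM)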; Q05397;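 note: 0% = DMSO and 100% = reference compound high control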
FAK inh conf = confirmation of human focal adhesion kinase (FAK) inhibitors | shares compounds with FAK blocker | FAK kinase biochemical inhibition assay | inhibition, % at 7 µM | 28% of 750 active
The depositor's hits bear a star; . = no result given. This is a sample that favours compounds with a hit; in the whole collection about 1.8% have one here. Cut-off read from the data, not from the text of the source, unless noted: active = inhibition above about 19%; inactive = the rest.

SMILES	CD11b adhes inh	Pyk2 oligo antag	CD11b adhes enh	FAK blocker	FAK inh conf
Cc1cc2nnc(SC(C)C#N)n2c2ccccc12 (stereo not drawn)	.	0.67	.	35*	14
O=C1c2ccccc2C(=O)C1c1ccncc1	23	0.93	-5	25*	7
CCOc1cccc(CNc2ccc(O)cc2)c1OCc1ccc(Cl)cc1Cl	47	-1.4	-9	29*	0
O=C(NCC(c1cccs1)N1CCOCC1)c1ccccc1NS(=O)(=O)c1cccc([N+](=O)[O-])c1 (stereo not drawn)	71	.	-5	.	.
CC[N+]1(C)CCC(=C2c3ccccc3CC(=O)c3sccc32)CC1 (stereo not drawn)	-18	0.48	3	0	.
CC1CCCN(S(=O)(=O)c2ccc(S(=O)(=O)NC(C)c3cccs3)cc2)C1 (stereo not drawn)	10	-0.44	-4	0	.
COc1ccc(-c2nn3c(-c4ccc(F)cc4)nnc3s2)cc1	-5	-1.9	10	36*	9
CCN1C(=O)S/C(=C/c2ccc(Sc3nc4ccccc4[nH]3)o2)C1=O	102	.	-8	.	.
Cc1cc(S(=O)(=O)N2CCOCC2)ccc1F	-2	0.15	2	-1	.
Cc1ccc(-n2nc3ccc(NC(=O)c4ccc5c(c4)OCO5)cc3n2)cc1	-5	0.35	139*	25*	15
O=C(N/N=C/c1ccncc1)c1cc2c(ccc3ccccc32)o1	3	-0.17	1	52*	17
CC(C(=O)O)N1C(=O)/C(=C/C=C/c2ccco2)SC1=S (stereo not drawn)	.	-0.65	.	100*	23*
COc1cccc(-c2cn3nc4c(nc3n2)CCCC4)c1	36	-0.47	1	27*	0
CN1CCN(CC(=O)n2c3c(c4ccccc42)CCCC3)CC1	-6	0.39	-2	20*	2
CC(=O)c1ccc(NCC(=O)N2CCN(c3ccccc3)CC2)cc1	-23	1.9	41	20*	19*
COc1ccc([N+](=O)[O-])cc1COc1cc(C)cc2oc(=O)cc(-c3ccccc3)c12	12	0.34	-1	27*	22*
Cc1nnc(NC(=O)CSc2nc(C(C)C)nc3ccccc23)s1	-5	0.44	0	46*	23*
CCc1ccccc1NC(=O)Cn1nc(C(F)(F)F)cc1C1CC1	-1	-0.43	-2	1	.
CCOC(=O)c1sc2c(c1C)C(c1cccs1)C1=C(CCCC1=O)N2 (stereo not drawn)	-4	-1.1	-5	24*	19*
N#Cc1ccccc1Sc1ccccc1C(=O)Nc1ccc2ccccc2c1	10	.	4	.	.
COc1ccc(CCn2c(=S)[nH]c3cc(C(=O)NCc4ccco4)ccc3c2=O)cc1OC	28	-2.8	22	35*	12
O=C(Nc1ccc(Cl)cc1C(F)(F)F)C(Sc1nnc(-c2cccs2)o1)c1ccccc1 (stereo not drawn)	23	.	18	.	.
c1ccc(-c2ccc(-c3nc(-c4ccccn4)no3)cc2)cc1	98	-1.7	-10	1	.
CC(C)CCNC(=O)NC(=O)COC(=O)C1CCN(S(=O)(=O)c2ccccc2F)CC1	4	.	0	.	.
O=C(CN1CCSCC1)N/N=C/c1ccc(F)c(F)c1	-7	-0.62	-2	0	.
SMILES	CD11b adhes inh	Pyk2 oligo antag	CD11b adhes enh	FAK blocker	FAK inh conf
O=C(O)c1ccccc1OCCOCCOc1ccccc1C(=O)O	3	-0.21	7	38*	34*
CCC(=O)n1nc(-c2ccccc2)nc1SCC(=O)Nc1ccc(C)cc1	.	0.07	.	2	.
N#Cc1nc(-c2ccccc2)oc1NCc1ccco1	4	.	2	21*	11
O=C(Nc1ccccc1)c1sc2cc(C(F)(F)F)cnc2c1-c1cccs1	0	0.13	4	-4	.
O=C(CSc1nnc(COc2ccccc2Cl)o1)NC(=O)NC1CCCC1	-6	-0.64	0	23*	8
O=C(Oc1ccc(-c2cnc3ccccc3n2)cc1)c1ccc(Br)o1	15	-1.1	2	47*	24*
Cc1nc2ccc(NC(=O)c3ccc(S(=O)(=O)N4CCOCC4)cc3)cc2s1	6	-0.25	-1	1	.
O=c1[nH]ncc2c3ccccc3n(Cc3ccccc3)c12	.	-0.82	.	20*	7
COC(=O)c1ccccc1S(=O)(=O)Nc1ccc2cn[nH]c2c1	-17	-0.38	1	20*	15
O=C(Nc1ccc(N2CCCC2)cc1)C(c1ccccc1)c1ccccc1	-48	-0.24	85	46*	29*
CCOC(=O)c1c(C)nc(C)c(C(=O)OCC)c1-c1ccc(Br)cc1	-11	.	-1	.	.
CCn1c(/C=C2/C(=O)N(C)c3ccccc32)nc2ccccc2c1=O	.	-0.9	.	-6	.
COC(=O)c1sccc1-c1ccc(C(=O)Nc2cccc(Cl)c2)o1	.	-0.86	.	26*	7
Cc1ccc(C(=O)Nc2cc(C)c(OCC(=O)N3CCOCC3)c(C)c2)cc1	6	0.09	-4	2	.
COc1ccc(C2SCC(=O)N2c2c(C)n(C)n(-c3ccccc3)c2=O)cc1OC (stereo not drawn)	-8	0.25	1	-1	.
O=c1[nH]c(Nc2ccc(F)cc2)cc2ccccc12	13	-0.73	4	36*	7
c1nc(NCCN2CCOCC2)c2c3c(sc2n1)CCCCC3	5	-0.2	1	7	.
CC(=O)Nc1ccc(S(=O)(=O)NCCSCc2ccc(Cl)cc2Cl)cc1	.	-1.1	.	5	.
CCOC(=O)c1c(-c2ccccc2)csc1NC(=O)/C(C#N)=C/c1ccc(O)c(OC)c1	29	.	14	.	.
Cc1ccc(C(=O)CN(C(=O)c2ccc(Cl)c(Cl)c2)N2C(=O)C3C4C=CC(C4)C3C2=O)cc1 (stereo not drawn)	-38	-0.67	6	-3	.
O=C(NCc1nnc(SCC(=O)N2CCCc3ccccc32)n1-c1ccccc1)c1cccc2ccccc12	14	.	-5	.	.
O=C(Nc1ccc(-c2nc3ccc(NC(=O)c4cccs4)cc3[nH]2)cc1)c1cccs1	3	-0.48	32	53*	47*
O=c1c2[nH]c3ccccc3c2ncn1CCC1=CCCCC1	-7	0.67	0	8	.
CC(C)C(=O)Nc1ccc(N2CCCC2)cc1	4	-0.06	-3	5	.
CCC1=NNc2cccc3c(OC)ccc1c23	-14	.	65	82*	26*
SMILES	CD11b adhes inh	Pyk2 oligo antag	CD11b adhes enh	FAK blocker	FAK inh conf
O=C1c2ccccc2C(Nc2cccc(C(F)(F)F)c2)N1Cc1ccco1 (stereo not drawn)	40	-1.9	-3	20*	7
CN(C)c1cc2c(c(N(C)C)c1)C(=O)c1ccccc1C2=O	-12	-0.9	1	49*	24*
O=c1nc2s/c(=C\c3ccco3)c(=O)n2nc1Cc1ccc(F)cc1	-23	1.5	77	24*	5
CCOC(=O)C1CCN(c2nc3cc(OC)ccc3cc2C#N)CC1	10	-0.17	4	19*	0
COc1ccc(-n2cnc3cc(NS(=O)(=O)c4ccc(C)cc4)ccc32)cc1	2	-2.1	0	6	.
CCOC(=O)c1sc(C)c2c1NC(c1ccc(Cl)cc1)NC2=O (stereo not drawn)	0	-0.28	-8	-28	.
O=C(NCC(c1cccs1)N1CCOCC1)c1ccc(Br)o1 (stereo not drawn)	-1	0.53	-9	0	.
O=C1Cc2ccccc2C(=O)N1Cc1ccccc1	-37	-2.2	-2	54*	28*
CCN(CC)c1ccc(/C=C(\C#N)c2nc(-c3cccs3)c(NC(C)=O)s2)cc1	4	.	2	.	.

Assay outcomes (PubChem BioAssay)
